The full ranking holds about 33,000 sequences; the median of “e-score” is about -0.038, and the highest 2% start at about 0.33. The full list was thinned out, with the highest values kept by preference.

The experiment concerns the target T1, GST-Rok-C97-191 (Bacillus subtilis subsp. subtilis str. …, UniProt O34857 97-191).
T1 sequence: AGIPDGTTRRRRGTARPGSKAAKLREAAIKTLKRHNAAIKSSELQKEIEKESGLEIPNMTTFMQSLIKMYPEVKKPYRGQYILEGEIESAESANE
Put plainly: protein binding microarray; Rok is a gene silencer of Bacillus subtilis; high values mean tight binding. Particulars: protein: recombinant; tags: GST (pTH5325, pDEST15-Magic modified); dsDNA, one strand shown. In short, it runs like this:
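Each has a 25-mer constant primer and a 35-mer variable part from a de Bruijn sequence of order 10, covering every non-palindromic 8-mer at least 32 times (palindromic 16). Preference for each 8-mer is given as a rank-based, unitless enrichment score (E-score). Its range runs from 0.5 (most favored) to −0.5 (most disfavored).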
On to GACTCATA, for which the binding signal is -0.063 E-score. Turning to ACGGTCCT, the binding signal amounted to -0.132 E-score. As to AGCTATTA, the binding signal was 0.315 E-score.

Turning to CATATGAA, the binding signal was -0.0194 E-score.

Consider CCTATATA, for which the binding signal was 0.283 E-score.

As for TACTACCA, the binding signal amounted to 0.404 E-score. Under TCGTAGAA stands 0.236 E-score.

Turning to CTGGTAGC, the binding signal came to -0.00597 E-score. As for GCATCTGA, the binding signal was -0.0514 E-score. Under AATAAAAA stands 0.295 E-score; under GCACAAAC, -0.0175 E-score; under AGATAGTC, 0.0233 E-score.

Take AGACTACC: the binding signal came to 0.268 E-score.

Regarding CACTAGCA, the binding signal is -0.154 E-score. The same measure for ATTGGTAG: 0.38 E-score; for AAAGGATG: -0.047 E-score; for ACTAATAT: 0.342 E-score. As to ATAAATTA, the binding signal is 0.259 E-score.

Consider AGAGTTTC, for which the binding signal was -0.0267 E-score.

In the case of GCAAACCA, the binding signal is -0.0828 E-score. In the case of ACTAATAC, the binding signal was 0.248 E-score. The same measure for AGTAGTTC: 0.398 E-score; for CCTACCAC: 0.251 E-score.

ACGGGAAA: the binding signal came to 0.132 E-score.

As to AGCAGTCA, the binding signal was 0.0635 E-score.

As for CGGTGCAG, the binding signal is -0.0983 E-score.

In the case of AGCCATTG, the binding signal was determined as -0.0954 E-score.

With CCCTACTA, the binding signal was 0.124 E-score.

Regarding CAGTACTA, the binding signal is 0.264 E-score. Under CAAGTTGA stands -0.0731 E-score. As to CGGTAGAA, the binding signal came out at 0.411 E-score.

AACCTAGA: the binding signal is 0.13 E-score. The same measure for AGATAGAC: 0.0495 E-score; for CGTCCTTA: 0.175 E-score; for CGCTACGA: 0.0242 E-score. As to GGAAAACA, the binding signal was -0.00212 E-score.

For AGAAACCG, the binding signal turned out to be -0.049 E-score. As for AGCTGAAC, the binding signal was -0.0772 E-score. For AGAAATAC, the binding signal was found to be 0.311 E-score. Take ACTACAAC: the binding signal was 0.295 E-score. The same measure for AAATATTC: 0.219 E-score; for AGAAAACA: 0.0817 E-score. Under ATAGGTAC stands 0.257 E-score. The same measure for CATACTAA: 0.0976 E-score. As for AATATATC, the binding signal stood at 0.424 E-score. With CCTAGTAG, the binding signal was 0.25 E-score. Under AACTTCTA stands 0.246 E-score; under AGCGTACC, -0.188 E-score. The same measure for GCAATTAC: 0.13 E-score; for ATTTTCTG: -0.0553 E-score. Under AAACATTC stands 0.0952 E-score; under GGACTATA, 0.0884 E-score.

Consider CAATAAAA, for which the binding signal was found to be 0.239 E-score. The same measure for CAACGGTA: 0.207 E-score; for GTATATAA: 0.285 E-score; for ACTATGGA: 0.0778 E-score. Under TGAATTAA stands 0.0945 E-score; under AATAATAA, 0.371 E-score. The same measure for CTTTAACA: 0.072 E-score; for CAGAACTA: 0.309 E-score; for AATACTAT: 0.35 E-score.

On to ACTATTAG, for which the binding signal came to 0.263 E-score.

Regarding GTAGTAGA, the binding signal was found to be 0.368 E-score. Under GTATATTA stands 0.371 E-score; under TAGTAGCA, 0.316 E-score; under AGAGTACT, 0.169 E-score.

With GTATAAAC, the binding signal was found to be 0.137 E-score. The same measure for CTAGGCAC: -0.149 E-score; for AAGGACTG: -0.0637 E-score. Turning to ATACTGCA, the binding signal was determined as 0.287 E-score. The same measure for ACCTACCG: 0.148 E-score; for AGAAATAT: 0.346 E-score; for CTGGCCCC: -0.197 E-score. The same measure for CTTATTTC: 0.221 E-score. The same measure for ATGTGCAC: -0.0271 E-score; for CATTTTTA: 0.184 E-score; for AAGTAAAT: 0.359 E-score.

In the case of ACATCGCG, the binding signal was 0.139 E-score. On to GACTACCC, for which the binding signal was found to be 0.0938 E-score. Under GAAAACCA stands -0.143 E-score; under AACTAGCA, 0.346 E-score; under ACTAATTC, 0.373 E-score. Under AGTAATTA stands 0.376 E-score; under AGAGCGAA, -0.138 E-score; under AAATATAA, 0.269 E-score.

On to TTAATTAA, for which the binding signal stood at 0.346 E-score. Under GCAATTTA stands 0.257 E-score; under ATAAAATG, 0.246 E-score; under ACCAACTA, 0.161 E-score. The same measure for AATTAGAA: 0.202 E-score. GGCATACC: the binding signal was 0.00482 E-score.

For the sequence AAATAGGT, the binding signal was 0.314 E-score. The same measure for CGTTGGAG: -0.19 E-score.

On to AATAATAG, for which the binding signal came out at 0.405 E-score. Turning to CTACAGTA, the binding signal is 0.235 E-score. Under AATATTTA stands 0.311 E-score; under ACACACCC, -0.0492 E-score. The same measure for TCCCTAAA: -0.186 E-score; for AGCTACTG: 0.233 E-score. The same measure for CAACTACA: 0.234 E-score.

Turning to ATAATAAT, the binding signal came to 0.31 E-score. The same measure for GATCCGAC: -0.0267 E-score. Under CCCATATC stands -0.0677 E-score; under CAAAGTAC, -0.0306 E-score. The same measure for AGGGACCA: -0.0833 E-score; for CTTCAGAC: -0.188 E-score; for GATATATC: 0.403 E-score.

As to CCGGCAAG, the binding signal was found to be -0.0857 E-score. For the sequence CTCTATGC, the binding signal turned out to be -0.0298 E-score. Turning to CAAGCCTG, the binding signal was -0.132 E-score. Under AAACTTCA stands 0.0505 E-score; under ATAGATTC, 0.34 E-score; under AAATTACT, 0.358 E-score. Consider GATGGCGA, for which the binding signal is 0.0644 E-score.

Consider GCCGCGCA, for which the binding signal was -0.14 E-score. Under ATCGAGGC stands -0.159 E-score; under ACTAACTA, 0.367 E-score; under ATGGCGCA, -0.0193 E-score.

As to AATCGTGA, the binding signal is -0.118 E-score. The same measure for GTATAACA: 0.141 E-score. As to AACTAGTG, the binding signal is 0.376 E-score.

On to GGCAAGAA, for which the binding signal was -0.058 E-score. The same measure for AACTAGCG: 0.256 E-score.

For the sequence ATTACGCC, the binding signal came out at -0.0244 E-score. With AGTTTCTG, the binding signal was 0.0882 E-score. For the sequence GCAGAAAC, the binding signal is -0.0283 E-score. For the sequence AACCCACT, the binding signal turned out to be 0.0905 E-score. The same measure for TCTTAAAA: -0.0115 E-score. The same measure for CTACCACA: 0.343 E-score. Under CATACAAA stands 0.219 E-score; under TTTAGAAA, 0.175 E-score; under ATATGTAG, 0.386 E-score. Take CCTAGGTA: the binding signal was 0.144 E-score.

With CTTATTCA, the binding signal is 0.048 E-score. Under AGCATTTG stands -0.0352 E-score; under CAGATAGA, 0.16 E-score; under GTTATTAA, 0.22 E-score. The same measure for AAACTAGT: 0.445 E-score; for TACTGAGA: 0.0745 E-score; for CAGCCCAG: -0.136 E-score. Under CGCGCTAC stands -0.0357 E-score. On to GACAAGGC, for which the binding signal worked out at -0.188 E-score. The same measure for GCTCGAGC: -0.176 E-score; for AATTACCA: 0.33 E-score.

With TACGCAGA, the binding signal is -0.138 E-score.

As for TCAAGGAA, the binding signal was -0.0876 E-score.

In the case of CAGGGCCA, the binding signal was -0.145 E-score. ACGATGCT: the binding signal came out at 0.0784 E-score. Consider CACTACAA, for which the binding signal worked out at 0.173 E-score.

In the case of ACGCGCAT, the binding signal came to -0.158 E-score. Under CCTTATTA stands 0.0213 E-score; under ATTGTCCG, -0.0512 E-score; under AATTGGTA, 0.331 E-score. Under AATGTCGC stands 0.0115 E-score. The same measure for ATAATGTA: 0.405 E-score; for CATTGGTA: 0.279 E-score; for AGTCAAGG: -0.145 E-score.

With AATGTATG, the binding signal is 0.309 E-score. The same measure for AAGCTACT: 0.195 E-score; for GATAAGAC: 0.14 E-score. Under AATAGATT stands 0.352 E-score. The same measure for ATTTTCTC: 0.255 E-score; for AGTACTAA: 0.277 E-score.

As to GAGAAATA, the binding signal was 0.345 E-score. Under ACGGTAGC stands 0.0805 E-score; under TAAACGCA, -0.0161 E-score; under GAATCTAC, 0.423 E-score. Turning to CGTCGCTC, the binding signal was -0.161 E-score. As to AAGTAAGT, the binding signal turned out to be 0.263 E-score. Under GCTAGTAA stands 0.286 E-score; under AGCTACCT, 0.209 E-score; under GCAAATAA, 0.158 E-score. Under TAGTATAA stands 0.413 E-score; under ACTACCCG, 0.0272 E-score.

Consider AAGACCGG, for which the binding signal was -0.0043 E-score. Under TGTTAAAA stands -0.0158 E-score; under GAAGTATA, 0.164 E-score. Under AAGTTGCA stands 0.0502 E-score; under AACGTCGC, 0.0434 E-score; under AAGCTACC, 0.362 E-score. Under ATATTTTA stands 0.384 E-score; under AGTAGAAA, 0.448 E-score; under GTCTACCA, 0.15 E-score.

As to AAATTTTC, the binding signal came to 0.182 E-score.

Regarding AATAGATG, the binding signal is 0.267 E-score. Take ACAAAAAA: the binding signal is 0.136 E-score. The same measure for TCCGCTCA: -0.118 E-score; for ATGAATTC: 0.0443 E-score. For the sequence ATGATACG, the binding signal was 0.141 E-score. The same measure for CGATCTAG: 0.26 E-score; for ATTTAATG: 0.105 E-score; for CGCAACCG: 0.0123 E-score. Under CGGAGACG stands -0.133 E-score; under AATATACT, 0.367 E-score. Under CTAGAGAC stands 0.0353 E-score. As to CCTAATAA, the binding signal was -0.00276 E-score.

CAAATCTA: the binding signal was found to be 0.354 E-score. Under ATAGAAAA stands 0.267 E-score; under ACGTTTTC, 0.12 E-score. With CCGCAAAA, the binding signal is -0.142 E-score. GCTTATAA: the binding signal stood at 0.101 E-score. The same measure for CTATATTA: 0.355 E-score.

As to CAGACGCA, the binding signal was -0.191 E-score. The same measure for TACCTATA: 0.375 E-score. Under ATTACCTC stands 0.136 E-score; under AAAATATA, 0.399 E-score. AATGCCCT: the binding signal came out at 0.0279 E-score. The same measure for AATTATAA: 0.274 E-score; for CCTTCAAC: -0.0251 E-score; for CCTATTCG: -0.0809 E-score.

Consider GATGTACA, for which the binding signal amounted to 0.29 E-score. In the case of AGCTCGTC, the binding signal came out at -0.149 E-score. Consider ATGGTAGA, for which the binding signal is 0.448 E-score. The same measure for ACATATGA: 0.00179 E-score; for GCTAATAA: 0.212 E-score.

With GTGTAGAA, the binding signal is 0.293 E-score.

Regarding AGATATCC, the binding signal is 0.00982 E-score.

Turning to ATTGATAG, the binding signal was determined as 0.348 E-score. Under CACAACTA stands 0.199 E-score.

As for ACTTAAAG, the binding signal is -0.106 E-score.

(Values after paper PMC6212790, “How bacterial xenogeneic silencer rok distinguishes foreign from self DNA in its resident genome”.)
